# From article PMC11062922 (Nature Chemical Biology, 2023)
# Read-outs that look alike come from different tables or passages of the source.
# What was measured:
# AAK1 = system: AAK1; parameters: species or system human, MV4-11 + K-562 + COLO205 + SK-N-BE2 + OVCAR-8; conditions: read-out: apparent Kd, n = 1
# BMP2K = system: BMP2K; parameters: species or system human, MV4-11 + K-562 + COLO205 + SK-N-BE2 + OVCAR-8; conditions: read-out: apparent Kd, n = 1
# CLK1 = system: CLK1; parameters: species or system human, MV4-11 + K-562 + COLO205 + SK-N-BE2 + OVCAR-8; conditions: read-out: apparent Kd, n = 1
# CLK4 = system: CLK4; parameters: species or system human, MV4-11 + K-562 + COLO205 + SK-N-BE2 + OVCAR-8; conditions: read-out: apparent Kd, n = 1
# CSNK2A1;CSNK2A3 = system: CSNK2A1;CSNK2A3; parameters: species or system human, MV4-11 + K-562 + COLO205 + SK-N-BE2 + OVCAR-8; conditions: read-out: apparent Kd, n = 1
# CSNK2A2 = system: CSNK2A2; parameters: species or system human, MV4-11 + K-562 + COLO205 + SK-N-BE2 + OVCAR-8; conditions: read-out: apparent Kd, n = 1
# FLT4 = system: FLT4; parameters: species or system human, MV4-11 + K-562 + COLO205 + SK-N-BE2 + OVCAR-8; conditions: read-out: apparent Kd, n = 1
# GAK = system: GAK; parameters: species or system human, MV4-11 + K-562 + COLO205 + SK-N-BE2 + OVCAR-8; conditions: read-out: apparent Kd, n = 1
# GSK3A = system: GSK3A; parameters: species or system human, MV4-11 + K-562 + COLO205 + SK-N-BE2 + OVCAR-8; conditions: read-out: apparent Kd, n = 1
# GSK3B = system: GSK3B; parameters: species or system human, MV4-11 + K-562 + COLO205 + SK-N-BE2 + OVCAR-8; conditions: read-out: apparent Kd, n = 1
# MELK = system: MELK; parameters: species or system human, MV4-11 + K-562 + COLO205 + SK-N-BE2 + OVCAR-8; conditions: read-out: apparent Kd, n = 1
# NUAK1 = system: NUAK1; parameters: species or system human, MV4-11 + K-562 + COLO205 + SK-N-BE2 + OVCAR-8; conditions: read-out: apparent Kd, n = 1
# PAK4 = system: PAK4; parameters: species or system human, MV4-11 + K-562 + COLO205 + SK-N-BE2 + OVCAR-8; conditions: read-out: apparent Kd, n = 1
# PKN1 = system: PKN1; parameters: species or system human, MV4-11 + K-562 + COLO205 + SK-N-BE2 + OVCAR-8; conditions: read-out: apparent Kd; compound concentrations:100 nM and 1000 nM (sheet 'Samples'); n = 1
# PKN3 = system: PKN3; parameters: species or system human, MV4-11 + K-562 + COLO205 + SK-N-BE2 + OVCAR-8; conditions: read-out: apparent Kd; compound concentrations:100 nM and 1000 nM (sheet 'Samples'); n = 1
# PRKAG1 = system: PRKAG1; parameters: species or system human, MV4-11 + K-562 + COLO205 + SK-N-BE2 + OVCAR-8; conditions: read-out: apparent Kd, n = 1
# Q6ZSR9 = Q6ZSR9 (human, UniProt Q6ZSR9); parameters: species or system MV4-11 + K-562 + COLO205 + SK-N-BE2 + OVCAR-8; conditions: read-out: apparent Kd, n = 1
# Q6ZSR9, sequence (Q6ZSR9 whole entry, looked up): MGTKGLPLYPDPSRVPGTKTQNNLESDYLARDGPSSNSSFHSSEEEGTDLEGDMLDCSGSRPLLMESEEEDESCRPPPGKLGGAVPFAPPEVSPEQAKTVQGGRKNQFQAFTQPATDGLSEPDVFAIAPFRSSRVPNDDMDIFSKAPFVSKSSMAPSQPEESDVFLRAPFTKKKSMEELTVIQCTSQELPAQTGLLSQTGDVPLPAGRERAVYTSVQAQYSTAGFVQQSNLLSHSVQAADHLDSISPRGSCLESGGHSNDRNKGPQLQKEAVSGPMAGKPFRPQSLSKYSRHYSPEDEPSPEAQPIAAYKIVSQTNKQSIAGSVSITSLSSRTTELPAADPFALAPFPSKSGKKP
# RET = system: RET; parameters: species or system human, MV4-11 + K-562 + COLO205 + SK-N-BE2 + OVCAR-8; conditions: read-out: apparent Kd, n = 1
# SIK2 = system: SIK2; parameters: species or system human, MV4-11 + K-562 + COLO205 + SK-N-BE2 + OVCAR-8; conditions: read-out: apparent Kd, n = 1
# [1] = compound concentrations:100 nM and 1000 nM (sheet 'Samples')
structure (smiles),measurement,setting,value
Cl.Cl.NCC(C(=O)Nc1cc(Br)c(-c2ccnc3[nH]ccc23)s1)c1ccccc1.NCC(C(=O)Nc1cc(Br)c(-c2ccnc3[nH]ccc23)s1)c1ccccc1 (stereo not drawn) [GSK1269851A],potency estimated from few doses,AAK1; [1],84.4 nM
same,potency estimated from few doses,BMP2K; [1],126 nM
same,potency estimated from few doses,CLK1; [1],449 nM
same,potency estimated from few doses,CLK4; [1],1070 nM
same,potency estimated from few doses,CSNK2A1;CSNK2A3; [1],861 nM
same,potency estimated from few doses,CSNK2A2; [1],1130 nM
same,potency estimated from few doses,FLT4; [1],1230 nM
same,potency estimated from few doses,GAK; [1],63 nM
same,potency estimated from few doses,GSK3A; [1],109 nM
same,potency estimated from few doses,GSK3B; [1],417 nM
same,potency estimated from few doses,MELK; [1],2320 nM
same,potency estimated from few doses,NUAK1; [1],1200 nM
same,potency estimated from few doses,PAK4; [1],736 nM
same,potency estimated from few doses,PKN1,1330 nM
same,potency estimated from few doses,PKN3,863 nM
same,potency estimated from few doses,PRKAG1; [1],416 nM
same,potency estimated from few doses,Q6ZSR9; [1],54.4 nM
same,potency estimated from few doses,RET; [1],539 nM
same,potency estimated from few doses,SIK2; [1],751 nM
COc1ccc(Nc2ncc(C#N)c(Nc3ccccc3C(N)=O)n2)cc1N1CCN(C)CC1.Cl [GSK1558669A],potency estimated from few doses,"AAK1; compound concentrations: 100 nM and 1000 nM (sheet 'Samples'), CATDS: 1.0489274011292E-2",164 nM
same,potency estimated from few doses,"BMP2K; compound concentrations: 100 nM and 1000 nM (sheet 'Samples'), CATDS: 9.7460630022759408E-3",204 nM
same,potency estimated from few doses,"CLK1; compound concentrations: 100 nM and 1000 nM (sheet 'Samples'), CATDS: 1.6853937375741E-2",52 nM
same,potency estimated from few doses,"CLK4; compound concentrations: 100 nM and 1000 nM (sheet 'Samples'), CATDS: 1.78351826711012E-2",46.4 nM
same,potency estimated from few doses,"CSNK2A1;CSNK2A3; compound concentrations: 100 nM and 1000 nM (sheet 'Samples'), CATDS: 3.32003717220812E-2",15.7 nM
same,potency estimated from few doses,"CSNK2A2; compound concentrations: 100 nM and 1000 nM (sheet 'Samples'), CATDS: 5.84237607609163E-2",7.02 nM
same,potency estimated from few doses,"FLT4; compound concentrations: 100 nM and 1000 nM (sheet 'Samples'), CATDS: 6.1594984322683802E-2",6.55 nM
same,potency estimated from few doses,"GAK; compound concentrations: 100 nM and 1000 nM (sheet 'Samples'), CATDS: 7.1387437274862903E-3",650 nM
same,potency estimated from few doses,"GSK3A; compound concentrations: 100 nM and 1000 nM (sheet 'Samples'), CATDS: 2.2002232250464899E-2",31.1 nM
same,potency estimated from few doses,"GSK3B; compound concentrations: 100 nM and 1000 nM (sheet 'Samples'), CATDS: 2.1185466534455601E-2",33.3 nM
same,potency estimated from few doses,"MELK; compound concentrations: 100 nM and 1000 nM (sheet 'Samples'), CATDS: 6.9590061702447499E-3",733 nM
same,potency estimated from few doses,"NUAK1; compound concentrations: 100 nM and 1000 nM (sheet 'Samples'), CATDS: 1.9495800971078701E-2",39 nM
same,potency estimated from few doses,"PAK4; compound concentrations: 100 nM and 1000 nM (sheet 'Samples'), CATDS: 1.03985583586522E-2",168 nM
same,potency estimated from few doses,"PRKAG1; compound concentrations: 100 nM and 1000 nM (sheet 'Samples'), CATDS: 1.48267658268137E-2",68.5 nM
same,potency estimated from few doses,"Q6ZSR9; compound concentrations: 100 nM and 1000 nM (sheet 'Samples'), CATDS: 1.17172228407674E-2",121 nM
same,potency estimated from few doses,"RET; compound concentrations: 100 nM and 1000 nM (sheet 'Samples'), CATDS: 1.6777420038619099E-2",52.5 nM
same,potency estimated from few doses,"SIK2; compound concentrations: 100 nM and 1000 nM (sheet 'Samples'), CATDS: 3.5509703257123403E-2",14.1 nM
